Records with an inconclusive call do not appear. A call without a number means that no potency is given here. Calls of active or inactive are those of the source. The call rests on the fitted dose curve; in most records, active means well fitted cell-killing curve with a large enough effect in the repeat runs; inconclusive means weak or mixed curves, or effect the other way; inactive means flat fitted curve, though single readings scatter. Peptide text beside a SMILES is read from it.

The test in a line: Nuclear factor erythroid 2-related factor 2/antioxidant responsive element (Nrf2/ARE) small molecule agonists: qHTS cell viability counter screen in human keratinocytes (AID 1919968). Further: nearly all actives have a fitted effect of over 55% in size. The conditions noted are these: KeratinoSens HaCaT ARE cells viability, CellTiter-Fluor, 24 h; series mostly up to 92.4 µM. From the text: U.S. Tox21 Program National Center for Advancing Translational Sciences [NCATS] Division of Preclinical Innovation [DPI] U.S. Environmental Protection Agency [EPA] National Institutes of Environmental Health Sciences [NIEHS] National Toxicology Program [NTP] U.S. Food and Drug Administration [FDA] Tox21 Assay Overview: Oxidative stress has been implicated in the pathogenesis of a variety of diseases ranging from cancer to neurodegeneration. The antioxidant response element (ARE) signaling pathway plays an important role in the amelioration of oxidative stress. The KeratinoSens (Givaudan, Switzerland) is an in vitro test method which quantifies luciferase induction as a measure of activation of Keap1-Nrf2-antioxidationt/electrophile response element (ARE) dependant pathway in HaCaT human keratinocytes stably transfected with a selectable plasmid. The KeratinoSens assay is a cell-based assay with a reporter cell line to detect potential skin sensitizers by their ability to induce the Nrf2/ARE-response. The activation of the report gene under culture conditions can be detected by ONE-Glo Luciferase Assay System (Promega, Madison, WI). This cell line has been used to screen the Tox21 10K compound library to identify agonists that induce oxidative stress. The cytotoxicity of the Tox21 compound library against the KS-ARE cell line was tested in parallel by measuring the cell viability using CellTiter- Fluor assay system (Promega, Madison, WI) in the same wells.
Tox21 Assay Protocol Summary: HaCaT derived cell line KeratinoSens were dispensed at 1,500 cells/5uL/well in 1536-well white wall/solid bottom plates using a Multidrop Combi (ThermoFisher Scientific, Waltham, MA) dispenser. After the assay plates were incubated at 37 C/5% CO2 for 5 h, 23 nL of compounds dissolved in DMSO, positive controls or DMSO only was transferred to the assay plate by a pintool workstation (Kalypsys, San Diego, CA). The plates were incubated at 37 C/5% CO2 for 23 h, followed by addition of 1uL/well of CellTiter-Fluor reagent into the assay plates using a Flying Reagent Dispenser (Aurora Discovery, San Diego, CA) for cell viability readout that measures cytotoxicity. After 1 h incubation at 37 C/5% CO2 the fluorescence intensity was measured using a ViewLux (PerkinElmer, Shelton, CT) plate reader.
For orientation: In qHTS, concentration-response curves come from the screen itself.
As to `NC(=O)N1c2ccccc2C=Cc2ccccc21`, the Potency result is “inactive”.
Under `COCCOCCOC` stands “inactive”; under `Cc1occc(=O)c1O`, “inactive”.
Under `CC(C)=CCl` stands “inactive”.
Under `C=CC(=O)OCCCCCCCC(C)C` stands “inactive”; under `c1cc(-c2ccncc2)ccn1`, “inactive”; under `O=C(O)Cc1c[nH]c2ccccc12`, “inactive”.
As for `CC1(C)CC(N=C=O)CC(C)(CN=C=O)C1` (stereo not given), the Potency entry was “inactive”.
In the case of `C=C[C@@]1(C)CC(=O)[C@]2(O)[C@@]3(C)[C@@H](O)CCC(C)(C)[C@@H]3[C@H](O)[C@H](OC(C)=O)[C@@]2(C)O1` it was “inactive”.
In the case of `O=C(O)Cn1c(=O)n(Cc2ccc(Br)cc2F)c(=O)c2ccc(Cl)cc21` it was “inactive”.
In the case of `O=C(c1ccccc1)C(O)c1ccccc1` (stereo not given) it was “inactive”; in that of `Cc1ccc([N+](=O)[O-])cc1S(=O)(=O)O`, “inactive”; in that of `Nc1ccc(S(=O)(=O)Nc2nccs2)cc1`, “inactive”.
Turning to `Cc1ncc[nH]1`, the Potency result was “inactive”.
In the case of `O=[N+]([O-])c1ccccc1C(F)(F)F` it was “inactive”; in that of `CCC(C)OC(=O)c1ccc(O)cc1` (stereo not given), “inactive”.
As for `Cc1ccc(O)c(-n2nc3ccccc3n2)c1`, the Potency entry is “inactive”.
In the case of `CC1(C)CC(N)CC(C)(CN)C1` (stereo not given) it was “inactive”.
In the case of `COc1ccc2[nH]cc(CCNC(C)=O)c2c1` it was “inactive”; in that of `COC(=O)CC(=O)OC`, “inactive”; in that of `OC[C@]1(O)OC[C@@H](O)[C@H](O)[C@@H]1O`, “inactive”.
Under `O=C(O)c1cccc(C(=O)O)c1` stands “inactive”; under `O=C(O)c1ccccc1`, “inactive”.
Regarding `O=C(O)c1ccc(C(=O)O)cc1`, the Potency entry was “inactive”.
Under `NS(=O)(=O)c1cc2c(cc1Cl)NC=NS2(=O)=O` stands “inactive”.
Under `CNC[C@H](O)c1cccc(O)c1` stands “inactive”.
Under `O=C(O)/C=C\C(=O)O` stands “inactive”; under `NC(=O)OCC(COC(N)=O)c1ccccc1`, “inactive”; under `NNC(=O)c1ccncc1`, “inactive”.
Turning to `Cc1ccc(C)c(C)c1`, the Potency result was “inactive”.
Under `C=C(C)C1CC=C(C)CC1` (stereo not given) stands “inactive”.
Turning to `Cc1cccc(C)c1`, the Potency result was “inactive”.
Consider `CC(C)=CCC/C(C)=C/C=O`, for which the Potency entry was “inactive”.
As to `CCCCCCCCCC(=O)O`, the Potency result was “inactive”.
In the case of `C/C=C/c1ccc(OCC)c(O)c1` it was “inactive”.
Under `CCCCCCCCCCCCCCCCCC(=O)OCC(O)CO` (stereo not given) stands “inactive”; under `OC[C@@H](O)[C@@H](O[C@@H]1O[C@H](CO)[C@H](O)[C@H](O)[C@H]1O)[C@H](O)[C@@H](O)CO`, “inactive”.
In the case of `Cc1ccc2c(n1)Oc1ccc(C(C)C(=O)OCC(=O)N(C)C)cc1C2` (stereo not given) it was “inactive”; in that of `C#C[C@]1(O)CC[C@H]2[C@@H]3CCc4cc(O)ccc4[C@H]3CC[C@@]21C`, “inactive”.
Regarding `COC(=O)[C@H](Cc1ccccc1)NC(=O)[C@@H](N)CC(=O)O` (H-Asp-Phe-OMe), the Potency entry is “inactive”.

Source of the values: PubChem BioAssay (Tox21).
